Experiment in all cases: NCI-60 one-dose screen, 48 h (100 = growth as untreated, 0 = no growth, -100 = all killed)
Assay [1] concerns HT29 colon. To be noted: 10 µM unless noted.
For assay [2], the system named is SNB-75 CNS. The note with it: 10 µM.
In assay [3] the test system is SNB-19 CNS. The note with it: 10 µM unless noted.
For assay [4], the system named is U251 CNS. The note with it: 10 µM unless noted.
The test system of assay [5] is PC-3 prostate. The note with it: 10 µM unless noted.
The subject of assay [6] is UACC-62 melanoma. To be noted: 10 µM unless noted.
Assay [7] deals with LOX IMVI melanoma. To be noted: 10 µM unless noted.
Assay [8] relates to SK-MEL-2 melanoma. The note with it: 10 µM unless noted.
In assay [9] the test system is SN12C renal. The note with it: 10 µM unless noted.
The test system of assay [10] is UO-31 renal. To be noted: 10 µM unless noted.
The test system of assay [11] is TK-10 renal. The note with it: 10 µM unless noted.
For assay [12], the system named is ACHN renal. The note with it: 10 µM unless noted.
The test system of assay [13] is CAKI-1 renal. The note with it: 10 µM unless noted.
For assay [14], the system named is A498 renal. To be noted: 10 µM unless noted.
The test system of assay [15] is CCRF-CEM leukemia. The note with it: 10 µM unless noted.
Assay [16] relates to MOLT-4 leukemia. The note with it: 10 µM unless noted.
Assay [17] deals with SK-MEL-5 melanoma. The note with it: 10 µM unless noted.
In assay [18] the test system is SK-MEL-28 melanoma. To be noted: 10 µM unless noted.
The test system of assay [19] is EKVX NSCLC. The note with it: 10 µM unless noted.

SMILES strings stand for the structures. This is part of a sample that, as a whole, favours compounds with a hit. Of some 83,000 tested, about 20% had one in any assay.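 In brief: 96-well plates, 48 h treatment, single concentration, percent growth endpoint.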 Unmarked numbers belong to inactive results. The source made the active and inactive calls. How the source made its calls: active means growth percent below 10; inactive means the rest.

Regarding `c1cc2[nH]ncc2cc1-c1nc2ccc3[nH]ncc3c2c2c1CCC2`, the growth in assay [1] was 37.9%; in assay [2] it was 34.9%; in [3], 69.5%; in assay [4], 43.6%; in assay [5], 54.5%; in assay [6] it was 15.4%. The growth is 40.4% in [7]; 19% in assay [8]; 63.9% in assay [9]; 38% in assay [10]; 30.8% in [11]; 23.8% in [12]. Besides, the growth in assay [13] is 23.3%; in assay [14], -3.31% (active); in [15], 30.2%; in [16], 20.9%.
Regarding `O=C1C2(c3ccccc3)C(c3ccccc3)=C(c3ccccc3)C1(c1ccccc1)C1CC=CC12` (centres undefined), the growth is 81.8% in assay [1]; 83.4% in [2]; 85.5% in assay [3]; 89.4% in assay [4]; 48.8% in [5]; 85.8% in [17]. The growth in [6] is 78.3%; in [7], 85%; in assay [18], 108%; in [8], 82.6%; in assay [9], 86.1%; in [10], 61.6%. The growth was 118% in assay [11]; 86.7% in [12]; 89.2% in assay [14]; 84.2% in [15]; 84.4% in [16].
For `C=C(C)[C@@H]1CC[C@]2(C(=O)N3CCNCC3)CC[C@]3(C)[C@H](CC[C@@H]4[C@@]5(C)C/C(=C/c6ccncc6)C(=O)C(C)(C)[C@@H]5CC[C@]43C)[C@@H]12`, the growth in assay [1] is 109%; in assay [2] it was 96.4%; in assay [3], 99.5%; in assay [4], 101%; in [5], 94.4%; in assay [17], 99.6%. The growth in assay [6] is 103%; in assay [7], 97.2%; in [8], 107%; in [9], 106%; in assay [10] it was 90.3%; in assay [11], 102%. The growth in assay [12] is 103%; in [13], 95.6%; in assay [14] it was 111%; in assay [16], 95.6%.
As to `CC1(C)C(=O)/C(=C\c2ccc(C(F)(F)F)cc2)C[C@]2(C)[C@H]3CC[C@@H]4[C@H]5[C@H](C(=O)/C=C/c6ccc(C(F)(F)F)cc6)CC[C@]5(CO)CC[C@@]4(C)[C@]3(C)CC[C@@H]12`, the growth is 104% in [1]; 83.7% in assay [2]; 92.6% in [3]; 84% in assay [5]; 94.1% in assay [17]; 84.3% in assay [6]. The growth is 110% in [18]; 105% in assay [8]; 91.8% in assay [9]; 66.6% in assay [10]; 126% in assay [11]; 91.9% in assay [12]. Also, the growth in assay [13] was 56.2%; in assay [14], 93.7%; in [15], 90.5%; in assay [16], 82.5%.
Consider `Fc1ccccc1-c1nc(-c2nc3cc(Cl)c(Cl)cc3[nH]2)c2ccccn12`, for which the growth in [1] was 70.8%; in assay [2], 38.1%; in assay [4], 95%; in [5], 62.2%; in assay [17], 79.4%; in assay [6], 83.1%. Further, the growth is 79.9% in [7]; 83.9% in assay [18]; 81.5% in [8]; 70.7% in [9]; 62.6% in assay [10]; 76.5% in assay [11]. For the same compound, the values for the growth in assay [14], in assay [15] and in [16] were 104%, 81.9% and 67.1%, respectively.
Regarding `CN1CCN(Cc2ccc(NC(=O)c3cncc(C#Cc4cnc(N)c5ccncc45)c3)cc2C(F)(F)F)CC1`, the growth in assay [1] is 9.95% (active); in [3], 51.3%; in assay [4], 37.3%; in [5], 25.5%; in assay [17], 11.9%; in assay [6], -28.8% (active). Also, the growth in [7] is -83.9% (active); in assay [18] it was -3.08% (active); in assay [8] it was -25.2% (active); in [19], 13.9%; in [9], 6.05% (active); in assay [10], 3.59% (active). For the same compound, the growth in [11] was 48.6%; in assay [12], 2.28% (active); in [13], 4.48% (active); in [14], -22.7% (active); in assay [15], 14.2%; in assay [16] it was 16.6%.
Consider `O=C(CSc1nc2ccccc2[nH]1)Nc1ccc(-c2nc3ccccc3s2)c(Cl)c1`, for which the growth was 14.7% in assay [1]; -28.5% (active) in [2]; 65% in [3]; 26.3% in assay [5]; 23.4% in assay [17]; 49.3% in [6]. Moreover, the growth in [18] was 0.271% (active); in assay [8], 51.2%; in assay [19] it was 27.1%; in assay [9] it was 35.1%; in assay [10] it was 8.16% (active); in assay [11], 30.1%. Also, the results for the growth in assay [13], in [14] and in [16] were 26.9%, 71.8% and 81.3%, respectively.
Turning to `CN1CCN(Cc2ccc(NC(=O)c3nc4ccc5[nH]ncc5c4c4c3CCC4)cc2C(F)(F)F)CC1`, the growth in assay [1] was -66% (active); in [2], 96.3%; in assay [4], -93.7% (active); in assay [5] it was -64.8% (active); in [17], 88.5%; in [6] it was -61.7% (active). Also, the growth was -86.8% (active) in [7]; 104% in assay [8]; -82.7% (active) in assay [9]; -96.3% (active) in [10]; -91.2% (active) in assay [11]; -99.6% (active) in [12]. Besides, the growth in assay [13] was -97.4% (active); in assay [14] it was 84.6%; in assay [15] it was -9.12% (active); in assay [16], -38.7% (active).
On to `CCCCCCCC/C=C/CCCCCCCC1=NC(C)(C)CN1C(C)(C)CO`, for which the growth was -57.8% (active) in assay [1]; 38.5% in [2]; 57.9% in assay [3]; -68.1% (active) in assay [4]; 44.9% in assay [5]; 4.8% (active) in assay [17]. Also, the growth in assay [6] is -25.3% (active); in [7] it was -100% (active); in assay [18], -63.9% (active); in assay [8], 51.3%; in assay [19] it was 66.2%; in assay [9] it was 48.7%. In addition, the growth in [10] is 44.5%; in assay [11] it was 62.1%; in assay [12], 21.6%; in assay [13], 42.3%; in assay [14], 88.8%; in assay [15], 3.32% (active). Also, in [16], the growth is -22.6% (active).
On to `Cc1ccc(CSC(=N)N)cc1C`, for which the growth is 104% in assay [1]; 98.7% in assay [3]; 111% in assay [4]; 87.7% in assay [5]; 105% in assay [17]; 97.8% in [6]. The growth in assay [7] is 91.9%; in [18], 111%; in assay [8], 125%; in assay [19] it was 100%; in [9], 104%; in [10] it was 87.7%. Moreover, the growth was 102% in [11], 107% in assay [12], 93.4% in assay [13] and 103% in assay [14].
